Consider 11 compounds from PubChem BioAssay (NCI).

Test systems include NCI-H322M lung; NCI-H522 lung; RXF 393 renal; ACHN renal; SR leukemia; OVCAR-4 ovarian; BT-549 breast; MDA-MB-435 melanoma; SW-620 colon; MCF7 breast; HCC-2998 colon; SK-MEL-5 melanoma; CCRF-CEM leukemia; HCT-116 colon; SK-MEL-28 melanoma; HOP-92 NSCLC; KM12 colon; T-47D breast.
Assay in all cases: NCI-60 one-dose screen, 48 h (100 = growth as untreated, 0 = no growth, -100 = all killed)
Conditions in all cases: 10 µM

Molecules are shown by their SMILES. About 83,000 compounds went through this panel and 20% of them were active in at least one assay; those are over-represented in the sample as a whole.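 96-well plates, one dose, 48 hours. Percent growth reported; active if below 10.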 A number with no mark means an inactive call. The source made the active and inactive calls.

Turning to `COc1ccc(C(=O)COc2ccc(NC(=O)Nc3ccc(Cl)c(C(F)(F)F)c3)cc2)cc1`, the growth was 36.3% in the experiment with NCI-H322M lung; -43.2% (active) with NCI-H522 lung; -52.1% (active) in the experiment on RXF 393 renal; 17.9% in the experiment with ACHN renal; 7.72% (active) in the experiment with SR leukemia; 19% in the experiment on OVCAR-4 ovarian. Further, the growth with BT-549 breast is 38%; in the experiment on MDA-MB-435 melanoma it was 27.3%; with SW-620 colon, 54.6%; with MCF7 breast, 17.1%; with HCC-2998 colon, 1.03% (active).

Regarding `O=C1NC2C=CC=CC2/C1=C1/SC(=S)N(C2CC(=O)N(c3ccc(Br)cc3)C2=O)C1=O` (stereo unspecified), the growth with NCI-H322M lung is 101%; with RXF 393 renal it was 109%; with SK-MEL-5 melanoma it was 100%; in the experiment with ACHN renal, 94.1%; in the experiment on CCRF-CEM leukemia, 53.9%; in the experiment on OVCAR-4 ovarian, 93.1%. Further, the growth is 101% in the experiment on BT-549 breast; 95.7% with MDA-MB-435 melanoma; 93.4% in the experiment with SW-620 colon; 45.7% in the experiment with MCF7 breast; 103% in the experiment on HCT-116 colon; 99.3% with HCC-2998 colon.

`O=C1NC(=S)S/C1=C\c1cn(-c2ccccc2)nc1-c1ccc([N+](=O)[O-])cc1`: the growth with NCI-H322M lung is 30.5%; in the experiment with NCI-H522 lung, -4.14% (active); in the experiment on RXF 393 renal, 3.42% (active); with SK-MEL-5 melanoma, -33.3% (active); in the experiment on SK-MEL-28 melanoma, 18.3%; in the experiment with CCRF-CEM leukemia it was 18.5%. The growth was 24.5% in the experiment with SR leukemia; 15% in the experiment on OVCAR-4 ovarian; -16% (active) with BT-549 breast; 6.24% (active) in the experiment on MDA-MB-435 melanoma; 21.7% in the experiment with SW-620 colon; 6.25% (active) in the experiment on MCF7 breast. The growth in the experiment with HCT-116 colon was 5% (active); with HCC-2998 colon, 22.4%.

For the compound `COc1ccccc1-n1cc(C#N)c(N)c1C(=O)c1ccc(Cl)cc1Cl`, the growth was 48% in the experiment on NCI-H322M lung; 44.2% in the experiment with HOP-92 NSCLC; -8.31% (active) with RXF 393 renal; 57.5% with SK-MEL-28 melanoma; 7.78% (active) in the experiment on CCRF-CEM leukemia; 61% with OVCAR-4 ovarian. For the same compound, the growth was 31.4% in the experiment on BT-549 breast; -38.3% (active) with MDA-MB-435 melanoma; 25% in the experiment with SW-620 colon; 16.4% in the experiment with MCF7 breast; 36.6% in the experiment with HCT-116 colon; 58.5% in the experiment on HCC-2998 colon. Also, the growth with KM12 colon was 22.9%.

Take `O=C(Nc1ccc(Oc2ncnc3scc(Nc4n[nH]c(=S)s4)c23)cc1)C1(C(=O)Nc2cccc(C(F)(F)F)c2)CC1`: the growth is 101% with NCI-H322M lung; 94.1% in the experiment with NCI-H522 lung; 118% with RXF 393 renal; 108% in the experiment on SK-MEL-28 melanoma; 95.6% in the experiment on ACHN renal; 111% in the experiment with CCRF-CEM leukemia. The growth in the experiment with SR leukemia is 85%; in the experiment with OVCAR-4 ovarian, 108%; in the experiment on T-47D breast, 86.7%; in the experiment on BT-549 breast, 96.1%; in the experiment with MDA-MB-435 melanoma, 105%; with SW-620 colon, 103%. In addition, the values for the growth in the experiment on MCF7 breast, in the experiment with HCT-116 colon and in the experiment with HCC-2998 colon were 23.3%, 99.7% and 107%, respectively.

As to `COc1cc2oc(-c3cccc(C(=O)Nc4ccc(Cl)cc4)c3)cc(=O)c2c(OCCN)c1OC`, the growth with HOP-92 NSCLC was -84% (active); with NCI-H522 lung, -87.1% (active); in the experiment with RXF 393 renal it was -85% (active); in the experiment with SK-MEL-5 melanoma, -94.7% (active); with CCRF-CEM leukemia, -52.6% (active); in the experiment on OVCAR-4 ovarian it was -62.9% (active). For the same compound, the growth in the experiment with BT-549 breast is -88.2% (active); in the experiment on MDA-MB-435 melanoma it was -76.9% (active); in the experiment on SW-620 colon, -79.4% (active); in the experiment on MCF7 breast it was -71.5% (active); with HCC-2998 colon it was -80.8% (active).

In the case of `O=C(CC(=O)Nc1ccc(Oc2ncnc3scc(Nc4n[nH]c(=S)s4)c23)cc1)Nc1ccc(Cl)cc1`, the growth in the experiment with NCI-H322M lung is 94.5%; with NCI-H522 lung it was 55.2%; with RXF 393 renal, 94.8%; with SK-MEL-5 melanoma, 89%; in the experiment with SK-MEL-28 melanoma, 101%; in the experiment with CCRF-CEM leukemia, 58.1%. Also, the growth with OVCAR-4 ovarian is 90.2%; in the experiment with BT-549 breast, 80.2%; in the experiment with MDA-MB-435 melanoma, 83.2%; in the experiment with SW-620 colon, 93.5%; with MCF7 breast, 11.7%; in the experiment with HCC-2998 colon it was 99.8%.

`C#C[C@]1(O)CC[C@H]2[C@@H]3CC=C4c5sc(Nc6ccc(C(F)(F)F)cn6)nc5CC[C@]4(C)[C@H]3CC[C@@]21C`: the growth with NCI-H322M lung is 13.7%; in the experiment with HOP-92 NSCLC, -7.64% (active); with RXF 393 renal, -37.9% (active); in the experiment on SK-MEL-5 melanoma it was -97.1% (active); in the experiment with CCRF-CEM leukemia, 6.72% (active); in the experiment with OVCAR-4 ovarian, 20%. Also, the growth in the experiment on T-47D breast was 8.97% (active); in the experiment on BT-549 breast, -50% (active); in the experiment with MDA-MB-435 melanoma, 1.17% (active); in the experiment with SW-620 colon it was -32.8% (active); with MCF7 breast it was -28.7% (active); in the experiment on HCT-116 colon, -66.9% (active). The growth in the experiment on HCC-2998 colon is 4.01% (active); with KM12 colon, -16.5% (active).

As to `O=C(CSc1nc2ccccc2c(=O)n1-c1ccc(Cl)cc1)Nc1ccc(-c2nc3ccccc3[nH]2)cc1`, the growth was 37.5% in the experiment with NCI-H322M lung; -35.1% (active) in the experiment with RXF 393 renal; 47.7% in the experiment on SK-MEL-5 melanoma; -62% (active) in the experiment on SK-MEL-28 melanoma; -15.2% (active) in the experiment with SR leukemia; -75.6% (active) in the experiment on OVCAR-4 ovarian. The growth was -68.5% (active) with T-47D breast; 35.6% in the experiment with BT-549 breast; -16% (active) in the experiment on MDA-MB-435 melanoma; 7.92% (active) in the experiment on SW-620 colon; -68.3% (active) in the experiment with MCF7 breast; 4.31% (active) in the experiment on HCC-2998 colon. In addition, the growth in the experiment on KM12 colon is 17%.

With `Cc1cc(N=C2NC(=O)/C(=C/c3cc(C(C)(C)C)c(O)c(C(C)(C)C)c3)S2)n[nH]1`, the growth was 28.6% in the experiment on NCI-H322M lung; -26.1% (active) in the experiment with NCI-H522 lung; -38.6% (active) in the experiment with RXF 393 renal; 13% in the experiment on CCRF-CEM leukemia; -42.7% (active) in the experiment on OVCAR-4 ovarian; -1.78% (active) with BT-549 breast. Also, the growth is 4.96% (active) with MDA-MB-435 melanoma, 15.3% in the experiment on SW-620 colon, 4.33% (active) with MCF7 breast and 22.5% in the experiment on HCC-2998 colon.

`COc1ccc(-n2c(SCC(=O)NNS(=O)(=O)c3ccccc3)nc3ccc(Cl)cc3c2=O)cc1`: the growth in the experiment with NCI-H322M lung is 98.1%; with HOP-92 NSCLC, 101%; in the experiment on RXF 393 renal, 100%; in the experiment on ACHN renal, -8.76% (active); in the experiment with CCRF-CEM leukemia, 108%; with OVCAR-4 ovarian it was 98.2%. In addition, the growth is 105% with BT-549 breast; 103% in the experiment with MDA-MB-435 melanoma; 105% in the experiment on SW-620 colon; 83.2% in the experiment with MCF7 breast; 118% with HCC-2998 colon.
